Source: the supplement of paper PMC10849652
Of roughly 8,800 targets only a part is listed; those with a hit were picked by preference. About 0.5% of all pairs of compound and target were hits.

Experiments:
Assay in all cases: log2 fold change, soluble protein after heating vs DMSO (PISA); higher = thermal stabilisation; K562 lysate, 10 uM; active = over 0.2 and 3.5 SD of the protein, either way, in both replicates (recomputed)
erlotinib = compound: C#Cc1cccc(Nc2ncnc3cc(OCCOC)c(OCCOC)cc23)c1 [erlotinib]
Procedure, shortened: (§1)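 A 30 min treatment with 10 μM compound was applied to crude K562 extract at 1 mg/mL protein in PBS pH 7.4 with 1 mM MgCl2. Heating for 3 min spanned 48°C-58°C, after which aliquots were pooled, adjusted to 0.5% NP-40 at 4°C and spun at 21,000xg for 90 min. TMTpro 16plex LC-MS/MS of the supernatant, with channel sums equalised, gave values recorded as log-two fold change in thermal stability against solvent controls, from duplicates.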

[1] = compound: C/C(=N\NC(=O)C1=CC(=CC=C1)S(=O)(=O)N2CCOCC2)/C3=C(C=CC(=C3)Cl)O
Procedure, shortened: as §1

[2] = compound: C1=CC(=CC=C1C2=NC3=C(N2)C=C(C=C3)C(=O)N)OC4=CC=C(C=C4)Cl
Procedure, shortened: as §1

[3] = compound: C1=CC2=C(C=CC(=C2)/C=C\3/C(=O)NC(=NCC4=CC=CS4)S3)N=C1
Procedure, shortened: as §1

[4] = compound: C1=CC2=NC=CN=C2C=C1/C=C/3\C(=O)NC(=O)S3
Procedure, shortened: as §1

[5] = compound: C1=CC=C(C=C1)C2=NC(=C(N2)C3=CC=NC=C3)C4=CC(=C(C=C4)Cl)O
Procedure, shortened: as §1

[6] = compound: C1=CC=C2C(=C1)C3=NNC4=CC=CC(=C43)C2=O
Procedure, shortened: as §1

[7] = compound: C1CCN(C1)C(=O)NC2=CC=CC(=C2)NC3=NC=C(C(=N3)NCCC4=CN=CN4)Br
Procedure, shortened: as §1

[8] = compound: C1CN(CCC1(CC2=CC=C(C=C2)Cl)N)C3=NC=NC4=C3C=CN4
Procedure, shortened: as §1

IRAK-1-4 Inhibitor I = compound: C1COCCN1CCN2C3=CC=CC=C3N=C2NC(=O)C4=CC(=CC=C4)[N+](=O)[O-] [IRAK-1-4 Inhibitor I]
Procedure, shortened: as §1

ibrutinib = compound: C=CC(=O)N1CCC[C@@H](n2nc(-c3ccc(Oc4ccccc4)cc3)c3c(N)ncnc32)C1 [ibrutinib]
Procedure, shortened: as §1

[9] = compound: CC(=O)c1cnc2ccc(-c3cc(Cl)c(O)c(Cl)c3)nc2c1N[C@H]1CC[C@H](CN(C)C)CC1
Procedure, shortened: as §1

ralimetinib = compound: CC(C)(C)Cn1c(N)nc2ccc(-c3[nH]c(C(C)(C)C)nc3-c3ccc(F)cc3)nc21 [ralimetinib]
Procedure, shortened: as §1

[10] = compound: CC(C)(O)CC(=O)NCCn1ccc2ncnc(Nc3ccc(Oc4cccc(C(F)(F)F)c4)c(Cl)c3)c21
Procedure, shortened: as §1

[11] = compound: CC(C)C1=C2N=C(C=C(N2N=C1)NCC3=CC=CC=C3)NCCCCCCN
Procedure, shortened: as §1

[12] = compound: CC1=C(C(CC(=O)N1)C2=CC=C(C=C2)C(F)(F)F)C(=O)NC3=C(C=C4C(=C3)C=NN4)F
Procedure, shortened: as §1

[13] = compound: CC1=C(C2=C(C=C1)C(=O)C3=CC=CC=C3N2CCCN)C
Procedure, shortened: as §1

[14] = compound: CC1=C(C=C(C=C1)NC(=O)C2=CC(=CC=C2)C(C)(C)C#N)NC3=CC4=C(C=C3)N=CN(C4=O)C
Procedure, shortened: as §1

[15] = compound: CC1=C(C=C(C=C1)NC(=O)C2=CC(=CC=C2)N(C)C)NC(=O)C3=CC=C(C=C3)O
Procedure, shortened: as §1

[16] = compound: CC1=CC=C(C=C1)SC2=C3C=C(SC3=CN=C2)C(=O)N
Procedure, shortened: as §1

Measured: log2 fold change

BTAF1 (UniProt O14981)
Chain of UniProt O14981 (O14981 whole entry, looked up): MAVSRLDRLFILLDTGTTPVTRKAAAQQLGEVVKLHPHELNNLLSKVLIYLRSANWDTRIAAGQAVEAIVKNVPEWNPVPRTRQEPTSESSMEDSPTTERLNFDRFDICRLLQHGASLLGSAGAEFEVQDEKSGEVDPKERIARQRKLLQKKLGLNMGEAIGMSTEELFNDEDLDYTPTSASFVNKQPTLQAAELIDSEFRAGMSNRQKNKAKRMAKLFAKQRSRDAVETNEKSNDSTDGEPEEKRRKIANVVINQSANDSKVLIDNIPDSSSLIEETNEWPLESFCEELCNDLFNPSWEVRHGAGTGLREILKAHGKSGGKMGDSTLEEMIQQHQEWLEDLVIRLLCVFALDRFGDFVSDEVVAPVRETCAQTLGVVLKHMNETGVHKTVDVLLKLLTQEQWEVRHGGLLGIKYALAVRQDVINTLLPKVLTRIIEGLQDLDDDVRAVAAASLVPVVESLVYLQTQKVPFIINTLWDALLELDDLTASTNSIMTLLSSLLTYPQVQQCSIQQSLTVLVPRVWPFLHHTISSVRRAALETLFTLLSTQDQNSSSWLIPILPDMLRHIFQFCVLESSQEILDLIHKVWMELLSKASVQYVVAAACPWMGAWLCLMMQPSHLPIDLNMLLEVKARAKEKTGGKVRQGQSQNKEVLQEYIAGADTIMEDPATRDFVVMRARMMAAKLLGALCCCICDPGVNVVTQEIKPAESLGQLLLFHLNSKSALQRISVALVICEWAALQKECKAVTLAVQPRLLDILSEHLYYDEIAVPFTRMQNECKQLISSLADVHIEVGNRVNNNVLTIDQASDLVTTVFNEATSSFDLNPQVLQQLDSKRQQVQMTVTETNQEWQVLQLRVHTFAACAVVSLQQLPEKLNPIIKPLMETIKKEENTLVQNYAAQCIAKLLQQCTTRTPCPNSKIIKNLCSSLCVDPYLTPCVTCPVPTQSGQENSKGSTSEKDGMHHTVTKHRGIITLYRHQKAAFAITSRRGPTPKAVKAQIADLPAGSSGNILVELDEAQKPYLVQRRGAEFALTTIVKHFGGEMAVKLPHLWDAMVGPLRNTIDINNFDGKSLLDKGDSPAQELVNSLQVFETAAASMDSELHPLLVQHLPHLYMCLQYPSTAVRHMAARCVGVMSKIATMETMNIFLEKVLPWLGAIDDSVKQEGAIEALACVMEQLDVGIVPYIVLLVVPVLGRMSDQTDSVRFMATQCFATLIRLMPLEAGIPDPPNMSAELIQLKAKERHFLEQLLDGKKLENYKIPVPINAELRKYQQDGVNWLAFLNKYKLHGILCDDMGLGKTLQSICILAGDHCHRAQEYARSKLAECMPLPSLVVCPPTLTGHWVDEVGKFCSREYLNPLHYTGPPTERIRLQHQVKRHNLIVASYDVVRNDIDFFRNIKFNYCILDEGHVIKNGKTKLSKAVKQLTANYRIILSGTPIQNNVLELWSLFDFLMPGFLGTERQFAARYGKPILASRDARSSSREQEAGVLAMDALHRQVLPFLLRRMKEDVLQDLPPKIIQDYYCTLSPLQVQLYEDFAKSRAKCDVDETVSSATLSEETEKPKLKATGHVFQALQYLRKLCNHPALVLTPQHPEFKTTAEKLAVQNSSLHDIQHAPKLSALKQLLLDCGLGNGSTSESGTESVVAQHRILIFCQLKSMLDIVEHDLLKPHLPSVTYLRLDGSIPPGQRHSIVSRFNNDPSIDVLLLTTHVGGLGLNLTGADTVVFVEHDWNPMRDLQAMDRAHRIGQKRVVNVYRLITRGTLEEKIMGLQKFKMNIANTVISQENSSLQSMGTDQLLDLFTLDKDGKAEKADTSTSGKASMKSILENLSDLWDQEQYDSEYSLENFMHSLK
inactive: erlotinib 0.044 | [1] -0.035 | [2] -0.01 | [3] -0.002 | [4] -0.003 | [5] 0.002 | [6] 0.002 | [7] -0.017 | [8] 0.022 | IRAK-1-4 Inhibitor I -0.034 | ibrutinib -0.016 | [9] -0.003 | ralimetinib 0.01 | [10] -0.008 | [11] 0.003 | [12] 0.018 | [13] 0.023 | [14] 0 | [15] 0.025 | [16] -0.012

CCNY (UniProt Q8ND76)
Chain of UniProt Q8ND76 (Q8ND76 whole entry, looked up): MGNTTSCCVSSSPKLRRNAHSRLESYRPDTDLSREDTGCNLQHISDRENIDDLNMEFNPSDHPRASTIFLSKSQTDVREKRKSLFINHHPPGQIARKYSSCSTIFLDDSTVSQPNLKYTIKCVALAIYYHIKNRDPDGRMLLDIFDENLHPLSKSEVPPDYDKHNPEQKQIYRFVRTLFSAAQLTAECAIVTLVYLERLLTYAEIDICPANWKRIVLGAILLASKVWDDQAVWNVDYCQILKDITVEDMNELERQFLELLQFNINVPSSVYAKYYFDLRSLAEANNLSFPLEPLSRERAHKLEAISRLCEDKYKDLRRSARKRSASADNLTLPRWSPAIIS
inactive: erlotinib -0.082 | [1] -0.033 | [2] 0.041 | [3] -0.037 | [4] 0.052 | [5] 0 | [6] 0.168 | [7] -0.016 | [8] -0.032 | IRAK-1-4 Inhibitor I 0.063 | ibrutinib 0 | [9] -0.013 | ralimetinib -0.046 | [10] -0.099 | [11] 0.014 | [12] -0.036 | [13] 0.023 | [14] 0.063 | [15] 0.078 | [16] 0.001

CFDP1 (UniProt Q9UEE9)
Chain of UniProt Q9UEE9 (Q9UEE9 whole entry, looked up): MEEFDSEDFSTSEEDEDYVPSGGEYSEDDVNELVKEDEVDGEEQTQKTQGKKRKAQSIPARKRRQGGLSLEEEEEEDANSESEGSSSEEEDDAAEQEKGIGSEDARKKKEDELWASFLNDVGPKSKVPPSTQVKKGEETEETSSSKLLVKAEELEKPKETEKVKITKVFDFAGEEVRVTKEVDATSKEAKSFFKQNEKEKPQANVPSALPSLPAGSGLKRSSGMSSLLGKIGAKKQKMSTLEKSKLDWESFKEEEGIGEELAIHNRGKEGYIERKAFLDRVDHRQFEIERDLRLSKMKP
inactive: erlotinib -0.027 | [1] -0.023 | [2] 0.067 | [3] -0.024 | [4] -0.02 | [5] -0.004 | [6] 0.033 | [7] -0.03 | [8] 0.011 | IRAK-1-4 Inhibitor I -0.017 | ibrutinib 0.032 | [9] 0.014 | ralimetinib 0.051 | [10] -0.015 | [11] -0.052 | [12] -0.014 | [13] -0.027 | [14] 0.021 | [15] 0.027 | [16] -0.012

CES2 isoform 4 (UniProt O00748)
Chain of UniProt O00748 (O00748 whole entry, looked up): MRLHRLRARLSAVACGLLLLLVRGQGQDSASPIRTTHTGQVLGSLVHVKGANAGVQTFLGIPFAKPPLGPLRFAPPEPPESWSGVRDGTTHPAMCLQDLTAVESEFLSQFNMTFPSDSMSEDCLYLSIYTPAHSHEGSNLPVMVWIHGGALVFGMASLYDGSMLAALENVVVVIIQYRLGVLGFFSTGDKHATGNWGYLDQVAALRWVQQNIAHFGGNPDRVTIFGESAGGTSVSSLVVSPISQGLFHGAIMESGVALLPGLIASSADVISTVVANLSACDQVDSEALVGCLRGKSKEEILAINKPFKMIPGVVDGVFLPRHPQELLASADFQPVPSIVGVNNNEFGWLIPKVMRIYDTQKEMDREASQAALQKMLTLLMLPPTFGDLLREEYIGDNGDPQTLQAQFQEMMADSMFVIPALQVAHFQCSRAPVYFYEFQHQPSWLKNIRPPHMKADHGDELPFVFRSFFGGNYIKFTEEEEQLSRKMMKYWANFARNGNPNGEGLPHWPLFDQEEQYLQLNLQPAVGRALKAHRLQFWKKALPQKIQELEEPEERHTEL
inactive: erlotinib -0.014 | [1] 0.006 | [2] -0.012 | [3] 0.041 | [4] -0.035 | [5] 0.087 | [6] -0.067 | [7] 0.053 | [8] -0.031 | IRAK-1-4 Inhibitor I 0.075 | [9] -0.048 | ralimetinib -0.031 | [10] 0.057 | [11] -0.004 | [12] 0.202 | [13] -0.128 | [14] 0.079 | [15] -0.019 | [16] -0.025
active: ibrutinib 0.431

BCR (UniProt P11274)
Chain of UniProt P11274 (P11274 whole entry, looked up): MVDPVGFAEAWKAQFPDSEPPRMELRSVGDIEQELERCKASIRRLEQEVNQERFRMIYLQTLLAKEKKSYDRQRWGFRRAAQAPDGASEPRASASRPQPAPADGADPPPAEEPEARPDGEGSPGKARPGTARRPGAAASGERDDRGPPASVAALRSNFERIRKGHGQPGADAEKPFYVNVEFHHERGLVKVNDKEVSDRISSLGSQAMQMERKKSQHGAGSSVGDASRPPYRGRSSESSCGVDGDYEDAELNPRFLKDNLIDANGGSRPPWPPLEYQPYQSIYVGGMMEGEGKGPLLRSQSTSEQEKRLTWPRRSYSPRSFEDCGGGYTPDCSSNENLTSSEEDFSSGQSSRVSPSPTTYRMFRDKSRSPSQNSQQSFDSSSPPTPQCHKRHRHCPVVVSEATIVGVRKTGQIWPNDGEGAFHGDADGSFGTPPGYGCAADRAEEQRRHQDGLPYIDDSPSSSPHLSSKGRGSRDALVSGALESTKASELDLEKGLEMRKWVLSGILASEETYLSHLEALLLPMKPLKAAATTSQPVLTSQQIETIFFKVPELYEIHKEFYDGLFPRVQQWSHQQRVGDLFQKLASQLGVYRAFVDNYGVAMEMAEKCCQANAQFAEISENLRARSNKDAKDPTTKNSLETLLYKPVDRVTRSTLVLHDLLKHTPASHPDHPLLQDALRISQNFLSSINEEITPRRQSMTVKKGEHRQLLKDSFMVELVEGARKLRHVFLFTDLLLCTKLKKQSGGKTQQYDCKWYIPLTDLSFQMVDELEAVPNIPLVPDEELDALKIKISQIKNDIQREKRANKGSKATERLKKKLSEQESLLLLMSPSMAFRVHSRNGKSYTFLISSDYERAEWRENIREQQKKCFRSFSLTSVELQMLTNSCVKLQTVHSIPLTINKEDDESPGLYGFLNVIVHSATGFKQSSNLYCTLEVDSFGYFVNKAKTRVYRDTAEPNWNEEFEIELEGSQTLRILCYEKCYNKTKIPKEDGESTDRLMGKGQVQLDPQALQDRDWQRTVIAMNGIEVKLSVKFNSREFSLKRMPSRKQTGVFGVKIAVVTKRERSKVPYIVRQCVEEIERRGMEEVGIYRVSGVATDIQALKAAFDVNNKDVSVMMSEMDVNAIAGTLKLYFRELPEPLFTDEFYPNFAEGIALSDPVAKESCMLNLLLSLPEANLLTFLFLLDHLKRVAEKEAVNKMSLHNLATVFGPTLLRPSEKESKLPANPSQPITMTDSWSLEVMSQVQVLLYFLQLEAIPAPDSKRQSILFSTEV
inactive: erlotinib -0.006 | [1] 0.037 | [2] 0.047 | [3] 0.012 | [4] -0.01 | [5] 0.004 | [6] -0.052 | [7] -0.025 | [8] -0.011 | IRAK-1-4 Inhibitor I -0.041 | ibrutinib -0.026 | [9] 0.037 | ralimetinib 0.025 | [10] -0.025 | [11] 0.014 | [12] -0.001 | [13] -0.032 | [14] 0.025 | [15] 0 | [16] 0.017

CAPNS1 (UniProt P04632)
Chain of UniProt P04632 (P04632 whole entry, looked up): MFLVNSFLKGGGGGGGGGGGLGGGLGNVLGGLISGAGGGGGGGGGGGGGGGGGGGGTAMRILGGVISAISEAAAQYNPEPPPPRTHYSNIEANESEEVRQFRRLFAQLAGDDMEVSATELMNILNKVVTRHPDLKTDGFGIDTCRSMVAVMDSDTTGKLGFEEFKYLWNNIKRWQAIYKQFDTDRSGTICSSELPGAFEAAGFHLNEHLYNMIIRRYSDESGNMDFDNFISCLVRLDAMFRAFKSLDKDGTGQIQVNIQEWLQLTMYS
inactive: erlotinib -0.066 | [1] 0.001 | [2] -0.023 | [3] 0.025 | [4] 0.006 | [5] -0.008 | [6] 0.082 | [7] -0.007 | [8] -0.039 | IRAK-1-4 Inhibitor I -0.005 | ibrutinib 0.076 | [9] 0.002 | ralimetinib 0.035 | [10] -0.007 | [11] -0.015 | [12] 0.006 | [13] 0.053 | [14] 0 | [15] -0.025 | [16] 0.01

CDC123 (UniProt O75794)
Chain of UniProt O75794 (O75794 whole entry, looked up): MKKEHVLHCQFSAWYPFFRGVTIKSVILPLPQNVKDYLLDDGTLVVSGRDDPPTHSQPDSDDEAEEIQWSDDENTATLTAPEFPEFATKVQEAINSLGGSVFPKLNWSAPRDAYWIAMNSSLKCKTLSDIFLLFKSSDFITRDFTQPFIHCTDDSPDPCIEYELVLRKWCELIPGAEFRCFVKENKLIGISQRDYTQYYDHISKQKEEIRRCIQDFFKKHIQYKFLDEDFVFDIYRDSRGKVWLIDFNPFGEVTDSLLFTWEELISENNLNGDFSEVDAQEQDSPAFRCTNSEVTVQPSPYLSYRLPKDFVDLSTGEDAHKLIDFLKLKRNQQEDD
inactive: erlotinib 0.013 | [1] -0.02 | [2] -0.011 | [3] -0.006 | [4] -0.06 | [5] -0.006 | [6] 0.013 | [7] 0 | [8] -0.004 | IRAK-1-4 Inhibitor I -0.025 | ibrutinib 0.025 | [9] 0.022 | ralimetinib 0.06 | [10] 0.008 | [11] 0.027 | [12] 0.045 | [13] 0.016 | [14] -0.071 | [15] 0.031 | [16] 0.003

CHAC2 (UniProt Q8WUX2)
inactive: erlotinib 0.019 | [1] 0.097 | [2] 0.049 | [3] 0.022 | [4] -0.023 | [5] 0.055 | [6] -0.012 | [7] 0.032 | [8] 0.044 | IRAK-1-4 Inhibitor I -0.038 | ibrutinib -0.064 | [9] -0.014 | ralimetinib -0.01 | [10] 0.043 | [11] -0.118 | [12] -0.026 | [13] -0.048 | [14] -0.016 | [15] 0.017 | [16] -0.031
